Data as given in PubChem BioAssay (EPA / NIEHS).
Records with an inconclusive call do not appear. Some structures have more than one record in an assay (separate samples or runs), and their calls can disagree. Active and inactive are the calls of the source. How the source made its calls, unless noted: active means hit-call score of the fitted dose curve at least 0.9, where 1 is the maximum; inactive means score below 0.9.

Columns and labels:
[1] = target: Glucocorticoid receptor (Homo sapiens) (UniProt P04150); assay: ATG_GR_TRANS: Attagene TRANS-FACTORIAL HepG2 Assay for human Glucocorticoid Receptor (GR) (AID 2282978; active means hit-call score of the fitted dose curve at least 0.9, where 1 is the maximum;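 further: activators score as hits since higher reporter transcript over DMSO is fitted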); details: HepG2 Attagene TRANS GR reporter, mRNA transcription
Glucocorticoid receptor (Homo sapiens), sequence (P04150 whole entry, looked up): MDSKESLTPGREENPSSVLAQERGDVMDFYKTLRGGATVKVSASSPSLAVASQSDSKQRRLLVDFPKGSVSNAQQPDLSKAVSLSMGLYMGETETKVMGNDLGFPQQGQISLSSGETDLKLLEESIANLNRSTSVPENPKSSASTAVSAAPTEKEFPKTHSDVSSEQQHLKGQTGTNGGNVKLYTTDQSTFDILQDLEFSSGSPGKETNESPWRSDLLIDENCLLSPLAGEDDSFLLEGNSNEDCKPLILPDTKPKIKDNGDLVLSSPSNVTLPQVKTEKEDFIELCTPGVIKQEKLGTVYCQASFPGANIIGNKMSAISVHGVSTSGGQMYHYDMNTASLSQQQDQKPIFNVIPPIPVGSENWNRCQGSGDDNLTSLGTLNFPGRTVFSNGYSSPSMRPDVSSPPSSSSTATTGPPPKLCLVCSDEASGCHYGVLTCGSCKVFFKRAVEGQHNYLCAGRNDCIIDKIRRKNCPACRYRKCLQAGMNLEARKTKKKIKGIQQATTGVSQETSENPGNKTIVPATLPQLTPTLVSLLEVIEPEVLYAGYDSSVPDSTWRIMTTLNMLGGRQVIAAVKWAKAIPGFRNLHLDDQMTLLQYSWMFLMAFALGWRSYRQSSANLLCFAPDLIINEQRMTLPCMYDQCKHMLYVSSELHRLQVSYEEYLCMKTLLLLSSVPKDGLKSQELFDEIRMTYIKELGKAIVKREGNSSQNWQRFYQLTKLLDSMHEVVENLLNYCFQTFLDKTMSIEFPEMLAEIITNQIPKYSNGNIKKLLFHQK
Method in brief: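 After 24 h incubation with test chemical, transfected HepG2 cells were lysed for RNA; reporter cDNA was amplified, FAM-labelled, HpaI-digested and sized on a capillary analyser. Signal gain relative to DMSO was scored.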

[2] = target: Bile acid receptor (Homo sapiens) (UniProt Q96RI1); assay: ATG_FXR_TRANS: Attagene TRANS-FACTORIAL HepG2 Assay for Farnesoid X Receptor (FXR) (AID 2282979; active means hit-call score of the fitted dose curve at least 0.9, where 1 is the maximum;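 further: hits raise reporter mRNA above DMSO so AC50 marks FXR activation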); details: HepG2 Attagene TRANS FXR-GAL4 reporter transcription
Bile acid receptor (Homo sapiens), sequence (Q96RI1 whole entry, looked up, the tested form may be a part): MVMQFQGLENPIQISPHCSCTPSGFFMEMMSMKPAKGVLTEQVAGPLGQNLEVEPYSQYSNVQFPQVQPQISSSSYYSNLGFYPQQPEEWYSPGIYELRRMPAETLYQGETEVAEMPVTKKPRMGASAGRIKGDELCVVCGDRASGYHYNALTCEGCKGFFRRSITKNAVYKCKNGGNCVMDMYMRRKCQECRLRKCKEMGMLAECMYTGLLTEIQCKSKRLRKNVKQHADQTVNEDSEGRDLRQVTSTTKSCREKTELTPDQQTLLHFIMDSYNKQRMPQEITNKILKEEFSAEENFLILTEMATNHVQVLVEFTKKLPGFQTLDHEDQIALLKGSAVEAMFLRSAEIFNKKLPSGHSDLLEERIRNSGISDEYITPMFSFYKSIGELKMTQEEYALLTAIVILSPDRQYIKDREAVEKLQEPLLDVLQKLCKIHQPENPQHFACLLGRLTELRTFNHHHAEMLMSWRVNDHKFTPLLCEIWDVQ
Method in brief: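 After 24 h chemical treatment of transfected HepG2 cells, GAL4-UAS reporter transcripts driven by an exogenous FXR-GAL4 fusion were measured by RT-PCR and capillary electrophoresis. Increases over DMSO were fitted.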

[3] = target: Oxysterols receptor LXR-alpha (Homo sapiens) (UniProt Q13133); assay: ATG_LXRa_TRANS: Attagene TRANS-FACTORIAL HepG2 Assay for human Liver X Receptor alpha (LXRa) (AID 2282980; active means hit-call score of the fitted dose curve at least 0.9, where 1 is the maximum); details: HepG2 Attagene TRANS reporter, LXRa transactivation
Oxysterols receptor LXR-alpha (Homo sapiens), sequence (Q13133 whole entry, looked up, the tested form may be a part): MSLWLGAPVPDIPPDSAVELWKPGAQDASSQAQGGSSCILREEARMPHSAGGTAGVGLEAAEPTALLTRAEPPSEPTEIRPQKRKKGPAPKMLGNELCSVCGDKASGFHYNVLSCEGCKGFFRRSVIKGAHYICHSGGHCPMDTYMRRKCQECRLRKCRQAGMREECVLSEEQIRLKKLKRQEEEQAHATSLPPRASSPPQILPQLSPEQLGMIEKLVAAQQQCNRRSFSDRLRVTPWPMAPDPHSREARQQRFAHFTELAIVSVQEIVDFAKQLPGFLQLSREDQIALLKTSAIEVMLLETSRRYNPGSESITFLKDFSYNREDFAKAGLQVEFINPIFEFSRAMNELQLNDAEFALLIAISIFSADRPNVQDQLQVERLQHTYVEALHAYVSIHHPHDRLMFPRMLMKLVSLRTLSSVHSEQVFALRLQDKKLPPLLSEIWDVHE
Method in brief: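 In this multiplexed TRANS system, compounds act on HepG2 cells carrying GAL4-UAS reporter units and a receptor-GAL4 fusion for 24 h. Induced reporter RNA is amplified, fluorescently labelled and sized by capillary electrophoresis, with DMSO as baseline.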

[4] = target: Hepatocyte nuclear factor 4-alpha (Homo sapiens) (UniProt P41235); assay: ATG_HNF4a_TRANS: Attagene TRANS-FACTORIAL HepG2 Assay for human Hepatocyte Nuclear Factor 4 alpha (HNF4a) (AID 2282982; active means hit-call score of the fitted dose curve at least 0.9, where 1 is the maximum); details: HepG2 HNF4a transactivation reporter, mRNA readout
Hepatocyte nuclear factor 4-alpha (Homo sapiens), sequence (P41235 whole entry, looked up, the tested form may be a part): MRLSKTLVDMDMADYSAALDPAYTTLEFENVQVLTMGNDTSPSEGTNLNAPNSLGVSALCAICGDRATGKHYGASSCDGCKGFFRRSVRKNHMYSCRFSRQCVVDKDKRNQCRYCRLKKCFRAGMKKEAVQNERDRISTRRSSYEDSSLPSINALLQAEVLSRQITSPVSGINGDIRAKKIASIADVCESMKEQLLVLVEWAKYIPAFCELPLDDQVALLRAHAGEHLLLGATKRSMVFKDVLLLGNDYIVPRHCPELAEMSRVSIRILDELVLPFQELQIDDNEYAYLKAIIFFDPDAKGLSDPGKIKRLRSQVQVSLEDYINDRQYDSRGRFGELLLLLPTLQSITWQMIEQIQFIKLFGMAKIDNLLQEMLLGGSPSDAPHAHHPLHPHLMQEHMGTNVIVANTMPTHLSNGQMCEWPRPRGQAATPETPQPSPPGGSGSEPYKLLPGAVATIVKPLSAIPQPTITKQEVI
Method in brief: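 Cells used were human HepG2, transiently carrying GAL4-UAS reporter units read out against exogenous NR-GAL4 chimeras. Reporter transcript levels after 24 h dosing were quantified by fluorescent RT-PCR and capillary electrophoresis.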

[5] = ATG_M_06_TRANS: Attagene TRANS-FACTORIAL HepG2 Assay for M06 Transcription Factor (Internal Marker) (AID 2282983; active means hit-call score of the fitted dose curve at least 0.9, where 1 is the maximum); details: HepG2 Attagene TRANS M06 internal marker reporter
Method in brief: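 Internal-marker background readout from a multiplexed TRANS reporter system in HepG2; 24 h dosing; mRNA induction quantified by RT-PCR plus capillary electrophoresis fluorescence; DMSO as negative control and baseline.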

[6] = ATG_M_32_TRANS: Attagene TRANS-FACTORIAL HepG2 Assay for M32 Transcription Factor (Internal Marker) (AID 2282984; active means hit-call score of the fitted dose curve at least 0.9, where 1 is the maximum;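 further: transcript level of a background control reporter unit measured by RT-PCR and capillary electrophoresis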); details: HepG2 Attagene TRANS M32 internal marker reporter
Method in brief: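 Human hepatoma HepG2, transient MRTU transfection, 24 h treatment. RNA → RT-PCR → fluorescent primer extension → HpaI digest (2 h, 37 C) → CE. Positive-direction fit vs DMSO.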

[7] = target: Nuclear receptor subfamily 4 group A member 2 (Homo sapiens) (UniProt P43354); assay: ATG_NURR1_TRANS: Attagene TRANS-FACTORIAL HepG2 Assay for human Nuclear Receptor Related Protein 1 (NURR1) (AID 2282985; active means hit-call score of the fitted dose curve at least 0.9, where 1 is the maximum); details: HepG2 Attagene TRANS reporter, mRNA readout
Nuclear receptor subfamily 4 group A member 2 (Homo sapiens), sequence (P43354 whole entry, looked up): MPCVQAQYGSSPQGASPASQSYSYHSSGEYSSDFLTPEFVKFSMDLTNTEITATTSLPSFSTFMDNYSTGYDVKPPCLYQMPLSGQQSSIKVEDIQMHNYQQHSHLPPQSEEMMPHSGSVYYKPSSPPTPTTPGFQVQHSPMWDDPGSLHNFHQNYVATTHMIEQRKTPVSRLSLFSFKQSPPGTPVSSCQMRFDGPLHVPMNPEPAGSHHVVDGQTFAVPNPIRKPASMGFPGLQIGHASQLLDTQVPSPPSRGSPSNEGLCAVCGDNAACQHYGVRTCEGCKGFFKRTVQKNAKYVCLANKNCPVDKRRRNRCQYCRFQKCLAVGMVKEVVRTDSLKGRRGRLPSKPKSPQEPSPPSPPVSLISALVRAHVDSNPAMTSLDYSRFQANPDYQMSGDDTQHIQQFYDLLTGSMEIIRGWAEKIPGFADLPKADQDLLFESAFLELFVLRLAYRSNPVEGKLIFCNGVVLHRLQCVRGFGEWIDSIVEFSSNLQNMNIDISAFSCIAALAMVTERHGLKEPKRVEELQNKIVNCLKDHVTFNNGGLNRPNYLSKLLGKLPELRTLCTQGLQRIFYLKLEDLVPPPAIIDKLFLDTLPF
Method in brief: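 After 24 h chemical dosing, total RNA from transiently transfected HepG2 cells was reverse-transcribed and reporter cDNA PCR-amplified, FAM-labelled and analysed by capillary electrophoresis. Activity fitted in positive direction, DMSO as negative control.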

[8] = target: Transcriptional activator Myb (Homo sapiens) (UniProt P10242); assay: ATG_Myb_CIS: Attagene CIS-FACTORIAL HepG2 Assay for human Myeloblastosis (Myb) Proto-Oncogene Transcription Factor (AID 2282986); details: HepG2 Attagene CIS-FACTORIAL Myb reporter transcription; actives raise or lower the signal
Transcriptional activator Myb (Homo sapiens), sequence (P10242 whole entry, looked up): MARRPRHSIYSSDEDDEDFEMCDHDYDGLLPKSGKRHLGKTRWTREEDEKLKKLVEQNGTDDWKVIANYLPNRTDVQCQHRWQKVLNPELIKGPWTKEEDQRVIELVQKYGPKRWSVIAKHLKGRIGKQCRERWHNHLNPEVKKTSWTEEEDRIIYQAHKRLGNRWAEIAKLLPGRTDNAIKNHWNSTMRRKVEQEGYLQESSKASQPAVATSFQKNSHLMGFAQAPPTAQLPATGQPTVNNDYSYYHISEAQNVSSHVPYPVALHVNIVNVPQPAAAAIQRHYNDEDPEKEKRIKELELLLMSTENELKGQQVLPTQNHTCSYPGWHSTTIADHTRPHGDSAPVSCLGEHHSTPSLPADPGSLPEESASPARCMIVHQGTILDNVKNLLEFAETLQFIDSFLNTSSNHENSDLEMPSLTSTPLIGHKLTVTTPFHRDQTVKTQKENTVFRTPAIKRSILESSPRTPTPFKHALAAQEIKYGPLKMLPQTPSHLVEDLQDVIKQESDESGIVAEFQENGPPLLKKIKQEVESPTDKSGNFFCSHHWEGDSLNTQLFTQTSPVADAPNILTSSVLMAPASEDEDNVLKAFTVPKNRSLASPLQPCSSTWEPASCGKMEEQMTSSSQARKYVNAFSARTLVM
Method in brief: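 After 24 h of compound dosing, total RNA from transfected HepG2 cells is reverse-transcribed and the reporter sequences amplified, labeled and separated by capillary electrophoresis. Values come from bidirectional fitting against DMSO.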

[9] = target: Nuclear respiratory factor 1 (Homo sapiens) (UniProt Q16656); assay: ATG_NRF1_CIS: Attagene CIS-FACTORIAL HepG2 Assay for human Nuclear Respiratory Factor 1 (NRF1) Orphan Gene (AID 2282987); details: HepG2 NRF1 cis-element reporter, Attagene multiplex; actives raise or lower the signal
Nuclear respiratory factor 1 (Homo sapiens), sequence (Q16656 whole entry, looked up): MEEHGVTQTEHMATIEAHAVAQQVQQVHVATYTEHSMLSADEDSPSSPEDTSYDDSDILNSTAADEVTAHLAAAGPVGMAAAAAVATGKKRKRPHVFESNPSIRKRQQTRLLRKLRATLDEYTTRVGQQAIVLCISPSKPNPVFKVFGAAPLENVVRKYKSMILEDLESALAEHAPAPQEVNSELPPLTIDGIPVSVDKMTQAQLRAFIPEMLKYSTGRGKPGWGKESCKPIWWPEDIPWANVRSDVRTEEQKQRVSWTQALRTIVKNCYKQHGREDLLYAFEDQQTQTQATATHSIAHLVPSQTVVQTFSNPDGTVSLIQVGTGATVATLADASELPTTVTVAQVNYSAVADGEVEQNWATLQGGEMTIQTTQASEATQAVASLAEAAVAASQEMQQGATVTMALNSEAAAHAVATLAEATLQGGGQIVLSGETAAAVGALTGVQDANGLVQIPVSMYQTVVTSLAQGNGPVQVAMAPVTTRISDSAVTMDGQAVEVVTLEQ
Method in brief: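 Measured: fluorescent reporter-specific RT-PCR products from transfected HepG2 cells, separated by capillary electrophoresis. Exposure lasted 24 h. Analysis used bidirectional curve fitting with DMSO as negative control.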

[10] = ATG_NFI_CIS: Attagene CIS-FACTORIAL HepG2 Assay for human Nuclear Factor I (NFI) (AID 2282989); details: HepG2 cis-regulatory reporter, NFI response element transcription; actives raise or lower the signal
Method in brief: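 Reporter transcription driven by endogenous transcription factors in HepG2 cells; 24 h treatment. Quantitation by labelled RT-PCR fragments on capillary electrophoresis, gain- or loss-of-signal relative to DMSO.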

[11] = ATG_NF_kB_CIS: Attagene CIS-FACTORIAL HepG2 Assay for human Nuclear Factor Kappa B (NF-kB) (AID 2282991); details: HepG2 Attagene cis-factorial NF-kB reporter mRNA; actives raise or lower the signal
Method in brief: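 Fluorescence of labelled RT-PCR products separated by capillary electrophoresis gives reporter mRNA levels from transfected HepG2 cells exposed 24 h; values are fitted in both directions relative to DMSO.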

[12] = ATG_NRF2_ARE_CIS: Attagene CIS-FACTORIAL HepG2 Assay for human Nuclear Factor Erythroid 2 Related Factor 2 (NFR2) response to Antioxidant Response Elements (ARE) (AID 2282992); details: HepG2 Attagene ARE/NRF2 reporter, transcription factor activity; actives raise or lower the signal
Method in brief: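 Transient MRTU transfection of HepG2; 24 h compound exposure; TriZol RNA, RT with oligo(dT), PCR, 6-FAM primer extension, HpaI cut, CE. Bidirectional fit vs DMSO.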

[13] = ATG_Oct_MLP_CIS: Attagene CIS-FACTORIAL HepG2 Assay for human Octamer-Binding Transcription Factor (Oct) (AID 2282993); details: HepG2 Attagene cis-factorial Oct reporter, mRNA; actives raise or lower the signal
Method in brief: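 Transfected HepG2 cells, 24 h treatment. Reporter mRNA quantified by RT-PCR–capillary electrophoresis; bidirectional fitting against DMSO.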

[14] = target: Cellular tumor antigen p53 (Homo sapiens) (UniProt P04637); assay: ATG_p53_CIS: Attagene CIS-FACTORIAL HepG2 Assay for human p53 Transcription Factor (AID 2282994); details: HepG2 p53 cis-element reporter, Attagene mRNA; actives raise or lower the signal
Cellular tumor antigen p53 (Homo sapiens), sequence (P04637 whole entry, looked up): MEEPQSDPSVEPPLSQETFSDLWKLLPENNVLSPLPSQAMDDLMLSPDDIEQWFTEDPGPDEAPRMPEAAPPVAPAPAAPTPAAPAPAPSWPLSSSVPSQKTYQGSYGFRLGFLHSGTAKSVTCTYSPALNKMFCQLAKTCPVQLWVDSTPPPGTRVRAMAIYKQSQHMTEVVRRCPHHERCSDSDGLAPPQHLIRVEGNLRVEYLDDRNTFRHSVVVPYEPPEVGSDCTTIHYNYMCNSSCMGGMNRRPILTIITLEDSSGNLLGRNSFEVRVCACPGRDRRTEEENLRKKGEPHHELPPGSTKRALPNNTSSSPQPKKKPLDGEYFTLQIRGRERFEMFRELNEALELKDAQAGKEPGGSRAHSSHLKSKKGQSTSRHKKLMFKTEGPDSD
Method in brief: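 HepG2, transient MRTU transfection (cis promoter elements, endogenous TFs); 24 h dosing; RNA isolation, RT-PCR, 6-FAM primer extension, HpaI digest, CE fluorescence; bidirectional fit vs DMSO.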

[15] = BSK_3C_uPAR: BioMAP Diversity Plus: 3C Assay for Urokinase-type plasminogen activator receptor (uPAR) Biomarker Activity (AID 2282998); details: BioMAP 3C HUVEC, uPAR biomarker ELISA; actives raise or lower the signal
Method in brief: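 Readout: ELISA for surface uPAR. System: human umbilical vein endothelial primary cells, 24 h after chemical exposure. Analysis: bidirectional fit, DMSO baseline.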

[16] = BSK_3C_VCAM1: BioMAP Diversity Plus: 3C Assay for Vascular cell adhesion molecule 1 (VCAM1) Biomarker Activity (AID 2282999); details: BioMAP 3C HUVEC, VCAM1 ELISA, cytokine-stimulated; actives raise or lower the signal
Method in brief: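 Human umbilical vein endothelial cells were dosed with compound for 24 h, after which cell-surface VCAM-1 was quantified by ELISA. Bidirectional curve fitting used DMSO as negative control and activity baseline.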

[17] = BSK_4H_Eotaxin3: BioMAP Diversity Plus: 4H Assay for Eotaxin 3 Biomarker Activity (AID 2283000); details: primary human endothelial cells (HUVEC); actives raise or lower the signal
Method in brief: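 ELISA quantitation of CCL26 (Eotaxin-3) protein from chemically dosed human vascular endothelial cells at 24 h; increases and decreases both scored relative to DMSO-treated baseline.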

[18] = BSK_3C_TissueFactor: BioMAP Diversity Plus: 3C Assay for Tissue Factor Biomarker Activity (AID 2282997); details: BioMAP 3C HUVEC, tissue factor biomarker readout; actives raise or lower the signal
Method in brief: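 Endothelial monolayers (human umbilical vein, primary) are dosed, incubated 24 h, and assayed for Tissue Factor by ELISA; DMSO serves as negative control for bidirectional fitting.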

[19] = target: Myc proto-oncogene protein (Homo sapiens) (UniProt P01106); assay: ATG_Myc_CIS: Attagene CIS-FACTORIAL HepG2 Assay for human Myelocytomatosis (Myc) Proto-Oncogene Transcription Factor (AID 2282990); details: HepG2, Attagene cis-reporter transcription factor activity; actives raise or lower the signal
Myc proto-oncogene protein (Homo sapiens), sequence (P01106 whole entry, looked up): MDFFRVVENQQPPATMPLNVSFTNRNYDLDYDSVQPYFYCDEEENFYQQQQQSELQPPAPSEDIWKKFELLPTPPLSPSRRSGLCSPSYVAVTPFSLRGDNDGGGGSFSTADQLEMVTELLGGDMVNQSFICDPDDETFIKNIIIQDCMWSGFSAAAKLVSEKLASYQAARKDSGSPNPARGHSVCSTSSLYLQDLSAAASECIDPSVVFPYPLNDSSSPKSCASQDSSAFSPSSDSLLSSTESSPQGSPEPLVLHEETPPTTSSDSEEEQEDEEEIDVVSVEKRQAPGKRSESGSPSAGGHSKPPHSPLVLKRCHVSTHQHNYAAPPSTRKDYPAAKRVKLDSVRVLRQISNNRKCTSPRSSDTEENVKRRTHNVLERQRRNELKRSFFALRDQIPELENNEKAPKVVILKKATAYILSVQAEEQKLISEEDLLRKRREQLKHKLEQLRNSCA
Method in brief: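 HepG2 cells transiently transfected with multiple cis-promoter-driven reporter transcription units, so endogenous TF activity is read. After 24 h compound exposure, reporter mRNA was quantified by RT-PCR, 6-FAM labelling, HpaI digestion and capillary electrophoresis; bidirectional fit versus DMSO.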

Measured: AC50

O=CCCCC=O
active: [11] 73.1 µM | [12] 169 µM | [15] 33.3 µM | [16] 31.6 µM | [17] 31.4 µM
inactive: [1] | [2] | [3] | [4] | [5] | [6] | [7] | [8] | [9] | [10] | [11] | [12] | [13] | [14]

O=C(O)c1ccccc1-n1cc(C(=O)O)c(=O)c2cc(Nc3c(F)cc(F)cc3Cl)c(Cl)cc21
not listed: [4] | [5] | [7] | [9] | [19]
inactive: all other assays above

O=C(O)Cn1c(=O)n(Cc2ccc(Br)cc2F)c(=O)c2ccc(Cl)cc21
active: [11] 161 µM | [12] 26.5 µM
not listed: [3] | [4] | [5] | [6] | [9] | [18] | [19]
inactive: all other assays above

COCC(C)OCC(C)OCC(C)O (stereo unspecified)
not listed: [3] | [4]
inactive: all other assays above

CC(C)(C)c1csc(-c2cc3cc(OCc4ccccc4CC(=O)O)ccc3o2)n1
active: [12] 8.91 µM | [13] 33.4 µM | [18] 35.7 µM | [15] 20.5 µM | [16] 29.8 µM | [17] 22.4 µM
not listed: [3] | [4] | [7] | [9] | [11]
inactive: all other assays above

COc1cccc([C@H](O)C2CCN(CCc3ccc(F)cc3)CC2)c1OC
active: [12] 140 µM | [13] 157 µM | [14] 100 µM
not listed: [3] | [4] | [5] | [7]
inactive: all other assays above
